We go through eight sequences from PMC7862700, “An all-to-all approach to the identification of sequence-specific readers for epigenetic DNA modifications on cytosine”.

Common to all, as to assay: DAPPL (digital affinity profiling via proximity ligation, sequencing); 10 mM Tris-HCl pH 7.5, 50 mM NaCl, 1 mM DTT, 4% glycerol, room temperature, 30 min; GST-TFs on glutathione beads, 16-mer random dsDNA library, 0.1% formaldehyde crosslink after washing; high values mean tight binding
Common to all, as to conditions: protein: recombinant; tags: N-terminal GST; dsDNA, one strand shown

The target of one experiment is T1, FLI1 (Homo sapiens, UniProt Q01543 1-452).
T1 sequence: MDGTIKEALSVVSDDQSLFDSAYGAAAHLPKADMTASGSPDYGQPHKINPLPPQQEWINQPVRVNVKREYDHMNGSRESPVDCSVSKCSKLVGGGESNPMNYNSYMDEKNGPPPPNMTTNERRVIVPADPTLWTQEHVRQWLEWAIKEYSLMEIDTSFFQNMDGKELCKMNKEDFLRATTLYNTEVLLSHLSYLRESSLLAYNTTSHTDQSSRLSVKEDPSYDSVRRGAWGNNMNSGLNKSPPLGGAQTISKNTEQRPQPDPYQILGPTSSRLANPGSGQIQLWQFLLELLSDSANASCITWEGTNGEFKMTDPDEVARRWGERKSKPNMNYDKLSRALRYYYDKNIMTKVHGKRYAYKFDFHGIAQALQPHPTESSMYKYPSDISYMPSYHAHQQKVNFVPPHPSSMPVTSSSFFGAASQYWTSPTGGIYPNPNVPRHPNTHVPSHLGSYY
The method in brief:
(§1)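 Binding signal is each hexamer's read frequency for a factor divided by its frequency in the tag-only sample. The factors were GST-fused human transcription factors from yeast, captured on glutathione beads, DNA-barcoded and pooled with that sample. Pools were incubated with 200 nmole of a random double-stranded 16-mer DNA library in Tris/NaCl/DTT/glycerol buffer at room temperature for 30 min, then washed, crosslinked with 0.1% formaldehyde, proximity-ligated with BsaI/T4 ligase (1 h, 37 °C), PCR-amplified and sequenced on an Illumina NextSeq500.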

For another experiment, the target named is T2, ELK1 (Homo sapiens, UniProt P19419 1-428).
T2 sequence: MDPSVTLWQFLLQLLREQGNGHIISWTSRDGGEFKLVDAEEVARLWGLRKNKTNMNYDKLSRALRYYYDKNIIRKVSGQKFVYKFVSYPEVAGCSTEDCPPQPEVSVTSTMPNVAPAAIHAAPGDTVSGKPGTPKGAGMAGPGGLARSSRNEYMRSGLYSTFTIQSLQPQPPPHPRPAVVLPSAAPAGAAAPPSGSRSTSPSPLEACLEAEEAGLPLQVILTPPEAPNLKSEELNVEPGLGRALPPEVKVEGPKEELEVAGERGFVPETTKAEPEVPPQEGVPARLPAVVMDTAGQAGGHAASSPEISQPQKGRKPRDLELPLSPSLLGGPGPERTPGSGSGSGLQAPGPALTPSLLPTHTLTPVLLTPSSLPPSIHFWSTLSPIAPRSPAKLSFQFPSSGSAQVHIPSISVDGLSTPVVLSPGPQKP
The method in brief:
as §1

The target of a further experiment is T3, GABPA (Homo sapiens, UniProt Q06546 1-454).
T3 sequence: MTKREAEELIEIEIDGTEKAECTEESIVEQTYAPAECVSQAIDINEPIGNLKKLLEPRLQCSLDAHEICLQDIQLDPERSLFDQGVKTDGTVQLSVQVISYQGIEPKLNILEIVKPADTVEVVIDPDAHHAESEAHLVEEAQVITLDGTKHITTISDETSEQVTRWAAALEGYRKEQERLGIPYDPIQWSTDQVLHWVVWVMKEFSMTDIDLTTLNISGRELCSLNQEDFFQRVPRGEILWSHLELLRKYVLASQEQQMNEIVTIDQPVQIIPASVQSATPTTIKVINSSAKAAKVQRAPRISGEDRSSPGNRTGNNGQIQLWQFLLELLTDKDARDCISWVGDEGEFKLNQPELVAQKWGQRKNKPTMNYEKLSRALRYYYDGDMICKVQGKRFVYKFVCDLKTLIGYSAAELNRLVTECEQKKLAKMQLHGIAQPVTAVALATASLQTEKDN
The method in brief: as §1

The next experiment deals with T4, ERG (Homo sapiens, UniProt P11308 1-479).
T4 sequence: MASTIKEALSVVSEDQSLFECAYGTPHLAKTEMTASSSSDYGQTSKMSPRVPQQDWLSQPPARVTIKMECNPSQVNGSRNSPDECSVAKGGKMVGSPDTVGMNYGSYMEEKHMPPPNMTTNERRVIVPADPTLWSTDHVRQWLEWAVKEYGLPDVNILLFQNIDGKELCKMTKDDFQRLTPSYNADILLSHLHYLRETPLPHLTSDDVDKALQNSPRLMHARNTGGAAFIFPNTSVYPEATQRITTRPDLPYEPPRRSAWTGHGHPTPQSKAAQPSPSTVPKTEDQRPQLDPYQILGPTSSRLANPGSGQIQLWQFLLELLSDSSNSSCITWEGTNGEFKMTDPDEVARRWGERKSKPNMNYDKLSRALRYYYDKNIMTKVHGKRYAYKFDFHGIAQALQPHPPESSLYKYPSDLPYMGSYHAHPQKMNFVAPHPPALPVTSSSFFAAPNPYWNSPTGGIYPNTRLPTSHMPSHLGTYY
The gist of the method:
as §1

For the next experiment, the target named is ELF1 (Homo sapiens, UniProt P32519 1-619). The gist of the method:
as §1

In another experiment the target is T5, EHF (Homo sapiens, UniProt Q9NZC4 1-300).
T5 sequence: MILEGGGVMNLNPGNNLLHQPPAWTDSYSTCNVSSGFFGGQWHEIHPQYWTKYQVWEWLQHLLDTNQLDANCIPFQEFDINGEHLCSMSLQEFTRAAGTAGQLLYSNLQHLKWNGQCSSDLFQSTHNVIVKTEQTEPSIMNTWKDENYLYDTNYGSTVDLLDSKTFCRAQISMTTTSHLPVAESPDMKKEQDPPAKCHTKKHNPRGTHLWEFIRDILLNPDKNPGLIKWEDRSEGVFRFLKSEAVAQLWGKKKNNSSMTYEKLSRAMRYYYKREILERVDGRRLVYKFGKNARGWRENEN
The gist of the method:
as §1

Another experiment addresses SPI1 (Homo sapiens, UniProt P17947 1-270). The method in brief:
as §1

A further experiment addresses SPIB (Homo sapiens, UniProt Q01892 1-262). The method in brief: as §1
A further experiment addresses T6, ELK3 (Homo sapiens, UniProt P41970 1-407).
T6 sequence: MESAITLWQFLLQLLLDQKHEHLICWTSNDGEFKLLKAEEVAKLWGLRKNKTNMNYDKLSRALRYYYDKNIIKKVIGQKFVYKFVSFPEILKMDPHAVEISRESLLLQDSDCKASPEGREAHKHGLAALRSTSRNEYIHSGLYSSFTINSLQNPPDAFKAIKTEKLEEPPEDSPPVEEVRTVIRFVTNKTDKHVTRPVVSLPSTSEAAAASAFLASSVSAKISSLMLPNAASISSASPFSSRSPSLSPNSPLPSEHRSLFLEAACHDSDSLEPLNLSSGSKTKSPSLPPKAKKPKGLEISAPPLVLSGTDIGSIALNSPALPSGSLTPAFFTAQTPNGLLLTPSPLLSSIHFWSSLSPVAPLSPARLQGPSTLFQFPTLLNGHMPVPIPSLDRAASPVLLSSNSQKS
The method in brief:
as §1

Sequence of SPIB (Q01892 whole entry): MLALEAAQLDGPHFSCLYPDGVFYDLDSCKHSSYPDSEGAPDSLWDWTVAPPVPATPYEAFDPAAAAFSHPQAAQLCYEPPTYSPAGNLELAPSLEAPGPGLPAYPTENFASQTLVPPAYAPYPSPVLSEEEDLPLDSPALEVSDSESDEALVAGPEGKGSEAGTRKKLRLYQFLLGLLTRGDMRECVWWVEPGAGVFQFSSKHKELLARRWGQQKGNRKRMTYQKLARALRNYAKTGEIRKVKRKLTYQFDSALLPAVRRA
Sequence of ELF1 (P32519 whole entry): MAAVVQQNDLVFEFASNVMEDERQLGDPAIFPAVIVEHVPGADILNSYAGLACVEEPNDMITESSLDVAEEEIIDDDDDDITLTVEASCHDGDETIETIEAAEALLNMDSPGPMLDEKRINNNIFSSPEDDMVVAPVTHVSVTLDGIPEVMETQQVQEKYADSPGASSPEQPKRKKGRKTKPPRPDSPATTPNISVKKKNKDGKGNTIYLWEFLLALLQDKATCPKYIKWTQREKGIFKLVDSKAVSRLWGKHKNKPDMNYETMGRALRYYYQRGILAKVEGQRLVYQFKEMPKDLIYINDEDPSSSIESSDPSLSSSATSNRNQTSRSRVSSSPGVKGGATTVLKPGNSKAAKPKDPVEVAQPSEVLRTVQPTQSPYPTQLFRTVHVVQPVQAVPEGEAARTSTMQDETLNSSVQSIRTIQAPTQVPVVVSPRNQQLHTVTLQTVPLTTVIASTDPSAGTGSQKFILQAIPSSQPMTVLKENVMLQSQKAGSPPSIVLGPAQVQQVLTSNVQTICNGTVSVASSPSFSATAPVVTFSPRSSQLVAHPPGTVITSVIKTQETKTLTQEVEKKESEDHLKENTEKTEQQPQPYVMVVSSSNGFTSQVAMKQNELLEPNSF

TTTCCC: the binding signal in the experiment with FLI1 was 1.65 fold enrichment (6-mer frequency, TF over GST control); with ELK1, 1.69 fold enrichment (6-mer frequency, TF over GST control); in the experiment with GABPA, 1.76 fold enrichment (6-mer frequency, TF over GST control); in the experiment with ERG, 1.88 fold enrichment (6-mer frequency, TF over GST control); with ELF1 it was 1.61 fold enrichment (6-mer frequency, TF over GST control); with EHF it was 1.69 fold enrichment (6-mer frequency, TF over GST control). Also, the binding signal was 1.69 fold enrichment (6-mer frequency, TF over GST control) with SPI1; 1.81 fold enrichment (6-mer frequency, TF over GST control) in the experiment with SPIB; 1.75 fold enrichment (6-mer frequency, TF over GST control) with ELK3.

Regarding ATTGAT, the binding signal with FLI1 was 1.28 fold enrichment (6-mer frequency, TF over GST control); in the experiment with ELK1, 1.35 fold enrichment (6-mer frequency, TF over GST control); in the experiment with GABPA, 1.39 fold enrichment (6-mer frequency, TF over GST control); in the experiment with ERG it was 1.33 fold enrichment (6-mer frequency, TF over GST control); with ELF1, 1.31 fold enrichment (6-mer frequency, TF over GST control); in the experiment with EHF, 1.17 fold enrichment (6-mer frequency, TF over GST control). In addition, the binding signal in the experiment with SPI1 was 1.24 fold enrichment (6-mer frequency, TF over GST control); with SPIB, 1.16 fold enrichment (6-mer frequency, TF over GST control); in the experiment with ELK3 it was 1.33 fold enrichment (6-mer frequency, TF over GST control).

On to ATTCGC, for which the binding signal in the experiment with FLI1 was 1.18 fold enrichment (6-mer frequency, TF over GST control); with ELK1 it was 1.15 fold enrichment (6-mer frequency, TF over GST control); with GABPA it was 1.25 fold enrichment (6-mer frequency, TF over GST control); with ERG it was 1.25 fold enrichment (6-mer frequency, TF over GST control); with ELF1, 1.15 fold enrichment (6-mer frequency, TF over GST control); with EHF, 1.18 fold enrichment (6-mer frequency, TF over GST control). The binding signal in the experiment with SPI1 was 1.21 fold enrichment (6-mer frequency, TF over GST control); in the experiment with SPIB, 1.33 fold enrichment (6-mer frequency, TF over GST control); in the experiment with ELK3, 1.06 fold enrichment (6-mer frequency, TF over GST control).

TGTTGC: the binding signal is 1.33 fold enrichment (6-mer frequency, TF over GST control) with FLI1; 1.32 fold enrichment (6-mer frequency, TF over GST control) with ELK1; 1.33 fold enrichment (6-mer frequency, TF over GST control) with GABPA; 1.3 fold enrichment (6-mer frequency, TF over GST control) with ERG; 1.31 fold enrichment (6-mer frequency, TF over GST control) with ELF1; 1.3 fold enrichment (6-mer frequency, TF over GST control) in the experiment with EHF. The binding signal is 1.33 fold enrichment (6-mer frequency, TF over GST control) with SPI1; 1.35 fold enrichment (6-mer frequency, TF over GST control) with SPIB; 1.4 fold enrichment (6-mer frequency, TF over GST control) with ELK3.

As for CTTAAA, the binding signal is 1.12 fold enrichment (6-mer frequency, TF over GST control) with FLI1; 1.14 fold enrichment (6-mer frequency, TF over GST control) in the experiment with ELK1; 1.24 fold enrichment (6-mer frequency, TF over GST control) in the experiment with GABPA; 1.16 fold enrichment (6-mer frequency, TF over GST control) in the experiment with ERG; 1.22 fold enrichment (6-mer frequency, TF over GST control) with ELF1; 1.2 fold enrichment (6-mer frequency, TF over GST control) in the experiment with EHF. The binding signal in the experiment with SPI1 is 1.22 fold enrichment (6-mer frequency, TF over GST control); with SPIB, 1.23 fold enrichment (6-mer frequency, TF over GST control); with ELK3, 1.08 fold enrichment (6-mer frequency, TF over GST control).

As to TACCCG, the binding signal was 1.42 fold enrichment (6-mer frequency, TF over GST control) with FLI1; 1.35 fold enrichment (6-mer frequency, TF over GST control) with ELK1; 1.51 fold enrichment (6-mer frequency, TF over GST control) with GABPA; 1.57 fold enrichment (6-mer frequency, TF over GST control) with ERG; 1.52 fold enrichment (6-mer frequency, TF over GST control) in the experiment with ELF1; 1.58 fold enrichment (6-mer frequency, TF over GST control) in the experiment with EHF. Also, the binding signal with SPI1 is 1.42 fold enrichment (6-mer frequency, TF over GST control); in the experiment with SPIB, 1.52 fold enrichment (6-mer frequency, TF over GST control); with ELK3 it was 1.37 fold enrichment (6-mer frequency, TF over GST control).

As to AACCTT, the binding signal in the experiment with FLI1 was 1.3 fold enrichment (6-mer frequency, TF over GST control); with ELK1, 1.25 fold enrichment (6-mer frequency, TF over GST control); with GABPA it was 1.25 fold enrichment (6-mer frequency, TF over GST control); with ERG it was 1.26 fold enrichment (6-mer frequency, TF over GST control); with ELF1, 1.33 fold enrichment (6-mer frequency, TF over GST control); with EHF, 1.33 fold enrichment (6-mer frequency, TF over GST control). Besides, the binding signal was 1.26 fold enrichment (6-mer frequency, TF over GST control) with SPI1; 1.34 fold enrichment (6-mer frequency, TF over GST control) in the experiment with SPIB; 1.33 fold enrichment (6-mer frequency, TF over GST control) with ELK3.

Consider TTGTAA, for which the binding signal is 1.32 fold enrichment (6-mer frequency, TF over GST control) with FLI1; 1.3 fold enrichment (6-mer frequency, TF over GST control) with ELK1; 1.24 fold enrichment (6-mer frequency, TF over GST control) with GABPA; 1.27 fold enrichment (6-mer frequency, TF over GST control) in the experiment with ERG; 1.34 fold enrichment (6-mer frequency, TF over GST control) with ELF1; 1.34 fold enrichment (6-mer frequency, TF over GST control) with EHF. Besides, the binding signal was 1.3 fold enrichment (6-mer frequency, TF over GST control) with SPI1; 1.22 fold enrichment (6-mer frequency, TF over GST control) in the experiment with SPIB; 1.08 fold enrichment (6-mer frequency, TF over GST control) in the experiment with ELK3.
